Assay outcomes deposited in PubChem BioAssay by National Center for Advancing Translational Sciences (NCATS).
SW480 rerep = inducers of DNA re-replication in SW480 colon cancer cells | SW480 DNA re-replication, Hoechst DNA content imaging, 48 h | Potency, µM (titrated, usually from 46.1 µM), actives largely listed as activators | actives 1.8% (n = 340,000) | AID 624297; further: nearly all actives have a fitted effect of over 55% in size
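Image-based DNA-content assay: after two days of treatment, nuclei were labelled with the DNA dye Hoechst and imaged, and hits were compounds raising the count of nuclei showing high fluorescence intensity.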
IL-1B inflam inh = inflammasome signaling inhibition, IL-1 beta readout | activity change, % at 57.5 µM | actives 4.7% (n = 360,000) | THP-1 LPS/ATP IL-1B secretion, AlphaLISA, 16 h; stronger effect = lower value | AID 743279; in the data active means activity change below about -50%; inconclusive means mostly about -30% to -49%
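Secreted IL-1B measured by AlphaLISA bead assay after 16 h compound exposure of THP-1 cells; compounds (final up to 57.5 uM) added 1 h before LPS (250 ng/mL) and ATP (1.25 mM) stimulation; lower signal means less secretion.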
ATXN viability = cell viability loss in ATXN counter-screen; S2 cells (HEK-293 line with an ATXN2-luciferase reporter) viability, CellTiter-Fluor protease fluorescence, 24 h; actives 0.49% (n = 400,000); Potency, µM (highest dose often 56.7 µM), hits mostly cytotoxic; further: nearly all actives have a fitted effect of over 40% in size
MCF10A rerep = induces DNA re-replication in MCF 10a normal breast cells. MCF 10A DNA re-replication, Hoechst nuclear intensity, 48 h. Potency, µM (titrated, usually from 46.1 µM), hits mostly activators. actives 2.9% (n = 350,000). AID 624296; further: nearly all actives have a fitted effect of over 50% in size
PINK1 expr mod = changes PINK1 expression; PINK1 immunofluorescence, high-content cytometry, 24 h; Potency, µM (titrated, usually from 76.6 µM), usual class: activators; actives 0.2% (n = 410,000); AID 624263; active means well fitted activation curve with a large enough effect; inconclusive means small, poorly fitted or top-dose-only effect; cell line not stated here; further: nearly all actives have a fitted effect of over 65% in size
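Readout is PINK1 immunofluorescence, quantified alongside mitochondrial, cell and nuclear markers by laser-scanning microplate cytometry. Cells from a stable line were exposed to compound titrations (5 concentrations) for 24 hours, with CCCP controls.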
ATXN2 expr inh = inhibitors of ATXN2 expression; Potency, µM (titrated, usually from 57 µM), usual class: inhibitors; actives 0.72% (n = 360,000); HEK-293 ATXN2-luciferase reporter, luminescence, 24 h; AID 1745845; further: nearly all actives have a fitted effect of over 55% in size
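qHTS (up to 57 uM final) was run with 24 h compound exposure of reporter cells at 37 °C. Each well was multiplexed: SteadyGlo luminescence measured ATXN2-luciferase expression after a fluorogenic Gly-Phe-AFC viability readout (25 uM final).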
Each line names hits and unclear results; the compound was inactive in the other large screens; ! = repeats disagree. Hits are enriched below; roughly 7.1% of the tested compounds scored in any of these assays. Unless noted, the call rests on the fitted dose curve; in most records, active means well fitted curve in the direction sought with a large enough effect; inconclusive means small, poorly fitted or top-dose-only effect, or another doubt; inactive means no such curve, though single readings can be large; an effect the other way counts as inactive or inconclusive.

O=C(c1ccccc1)c1ccc(OCC(O)CNCc2ccc(Cl)cc2)cc1 (centres undefined)	IL-1B inflam inh -60.5, MCF10A rerep inconclusive, ATXN2 expr inh inconclusive
Cc1ccc(C)c(NC(=S)Nc2cccc3cnccc23)c1	SW480 rerep 13µM, MCF10A rerep inconclusive
O=C(NC1CCN(Cc2ccc(Cl)cc2Cl)CC1)c1ccccc1	IL-1B inflam inh -50
Cc1cc(-c2ccc(Cl)cc2)c(C#N)c(N)n1	none
Cn1cc(CC(=O)NCCN2CCOCC2)c2ccccc21	SW480 rerep 23µM (no result: ATXN2 expr inh)
[O-][n+]1c(/C=C/c2ccccc2)ccc2ccccc21	SW480 rerep 18.4µM, ATXN viability inconclusive, MCF10A rerep 20.6µM
CC(=O)Oc1cccc(N2C(=O)C3C4C=CC(C4)C3C2=O)c1 (centres undefined)	none
CN(CC(=O)Nc1ccccc1Cl)C(=O)COC(=O)c1nc(Cl)c(Cl)c(Cl)c1Cl	SW480 rerep inconclusive, IL-1B inflam inh -67, MCF10A rerep 5.8µM, ATXN2 expr inh inconclusive (no result: ATXN viability)
CCOc1ccc(NC(=O)CN(C)C(=O)c2cn3ccccc3n2)cc1OCC	none
CCOc1ccccc1NC(=O)CSc1nc2ccccc2c2nc(CCn3cncc3C)nn12	ATXN viability 28µM (no result: SW480 rerep, IL-1B inflam inh, MCF10A rerep)
CCc1ccc(S(=O)(=O)c2nnn3c2nc(Nc2cccc(C)c2C)c2sccc23)cc1	none (no result: SW480 rerep, IL-1B inflam inh, ATXN viability, MCF10A rerep, ATXN2 expr inh)
COc1cc2[nH]c(=S)nc(NCc3cccs3)c2cc1OC	none
N=c1c(C(=O)NCc2ccco2)cc2c(=O)n3ccccc3nc2n1CCc1ccccc1	SW480 rerep 13µM, MCF10A rerep 8.2µM
N#CC1=C(N)Oc2cc(Nc3ccccc3)ccc2C1c1ccncc1 (centres undefined)	SW480 rerep 16µM, IL-1B inflam inh -78, MCF10A rerep inconclusive
CCN(CC)CCOC(=O)c1ccc(Nc2c3c(nc4ccccc24)CCC3)cc1	ATXN viability 20µM, ATXN2 expr inh inconclusive (no result: SW480 rerep, IL-1B inflam inh, MCF10A rerep)
CC1CCC/C=C/C(=O)c2c(O)cc(O)cc2CC(=O)O1 (centres undefined)	SW480 rerep inconclusive, IL-1B inflam inh -115, ATXN viability 11µM, MCF10A rerep 1µM, ATXN2 expr inh 10µM
CCC(C)NCCOc1ccc(C(C)(C)c2ccccc2)cc1 (centres undefined)	IL-1B inflam inh -66, ATXN viability inconclusive, MCF10A rerep inconclusive
Cc1ccc(C(C(=O)NC2CCCCC2)N(Cc2ccccc2)C(=O)Cc2c[nH]c3ccccc23)o1 (centres undefined)	IL-1B inflam inh inconclusive, ATXN viability inconclusive, ATXN2 expr inh inconclusive
CC(C)CC(N)c1csc(Nc2ccc(C(F)(F)F)cn2)n1 (centres undefined)	IL-1B inflam inh -54.0, ATXN viability inconclusive, ATXN2 expr inh inconclusive (no result: SW480 rerep, MCF10A rerep)
CC1=C(c2ccc(C)c(C)c2)S(=O)(=O)N=C1N1CCN(c2cccc(C(F)(F)F)c2)CC1	none (no result: SW480 rerep, IL-1B inflam inh, ATXN viability, MCF10A rerep, ATXN2 expr inh)
CCOC(=O)c1c(-c2ccccc2)csc1NC(=S)NC	SW480 rerep inconclusive, MCF10A rerep 18µM
CN1CCCCC1C(=O)N1CCC(Oc2cccc(CN3CCN(c4ccccn4)CC3)c2)CC1 (centres undefined)	ATXN viability inconclusive (no result: SW480 rerep, IL-1B inflam inh, MCF10A rerep, ATXN2 expr inh)
COc1cccc(CNCC(O)COc2ccc(C(=O)c3ccccc3)cc2)c1 (centres undefined)	MCF10A rerep inconclusive
CC(C)CC(=O)NC(c1cccs1)c1ccc2cccnc2c1O (centres undefined)	SW480 rerep 0.82µM, MCF10A rerep inconclusive, ATXN2 expr inh inconclusive
CSCCCN1CCCC(CO)(Cc2ccc(F)cc2)C1 (centres undefined)	none (no result: ATXN2 expr inh)
O=C(Nc1ccc(F)cc1F)C1CCN(S(=O)(=O)c2ccc3[nH]c(=O)ccc3c2)CC1	none (no result: SW480 rerep, IL-1B inflam inh, MCF10A rerep)
O=C(Nc1ccc(N2CCN(C(=O)c3ccccc3)CC2)cc1)c1cc2ccccc2o1	IL-1B inflam inh -97.0
CC(NC(=O)CN1C(=O)NC2(CCCCC2)C1=O)c1ccc(S(N)(=O)=O)cc1 (centres undefined)	SW480 rerep 6.5µM, MCF10A rerep inconclusive
COC(=O)C1C(=O)C=C(Nc2ccc(F)cc2)CC1c1ccc(OC)cc1 (centres undefined)	none
Cc1[nH]n(-c2ccccc2)c(=O)c1C(C[N+](=O)[O-])c1ccc(Cl)cc1 (centres undefined)	SW480 rerep 16.4µM, MCF10A rerep inconclusive
Cc1nnc(SCC(=O)c2cc(C)n(-c3c(C)n(C)n(-c4ccccc4)c3=O)c2C)s1	none
COc1ccc(S(=O)(=O)NCc2ccc3c(c2)CCN3C(=O)c2ccccc2)cc1OC	none (no result: SW480 rerep, IL-1B inflam inh, ATXN viability, MCF10A rerep, ATXN2 expr inh)
CCc1ccc(S(=O)(=O)Nc2ccc3[nH]c(=O)sc3c2)cc1	none (no result: SW480 rerep, IL-1B inflam inh, ATXN viability, MCF10A rerep, ATXN2 expr inh)
CN1CCN(C(c2ccc(Br)cc2)c2cc(Cl)c3cccnc3c2O)CC1 (centres undefined)	SW480 rerep inconclusive, IL-1B inflam inh -106, ATXN viability inconclusive, MCF10A rerep inconclusive, ATXN2 expr inh inconclusive
COC(=O)c1c(NC(=O)/C=C/c2ccc(OC)c(OC)c2)sc2c1CCC2	none (no result: SW480 rerep, IL-1B inflam inh, ATXN viability, MCF10A rerep, ATXN2 expr inh)
CCC(=O)Nc1ccc2nc(C3CC3)n(Cc3ccc(C(C)(C)C)cc3)c(=O)c2c1	MCF10A rerep inconclusive
Nc1nc(-c2ccc(Br)cc2)c(S(=O)(=O)c2ccccc2)s1	IL-1B inflam inh -69
c1ccc2c(N3CCCCCC3)nc(CN3CCCCC3c3nccs3)nc2c1 (centres undefined)	ATXN viability inconclusive (no result: SW480 rerep, IL-1B inflam inh, MCF10A rerep, ATXN2 expr inh)
Cc1cc(C(=O)N/N=C2\CC(=O)CC(C)(C)C2)c(C)n1-c1ccc(F)cc1	none
COc1ccc(CN2CCC(Cc3ccccc3)CC2)cc1OC	IL-1B inflam inh inconclusive, ATXN2 expr inh inconclusive
CC(OC(=O)/C=C/c1ccc2ccccc2n1)C(=O)NCc1ccccc1 (centres undefined)	SW480 rerep inconclusive, IL-1B inflam inh -75.4
CC1(C(=O)NCc2ccco2)Cc2c(-c3cccc(C(N)=O)c3)ccnc2O1 (centres undefined)	IL-1B inflam inh -57 (no result: SW480 rerep, MCF10A rerep)
Cn1nnnc1SCC(=O)N1c2ccccc2Sc2ccccc21	none
Nc1ccc(Br)c2c1C(=O)c1ccccc1C2=O	ATXN viability inconclusive
CCc1cc(C(=O)NC2CCCN(Cc3ccccc3F)C2)n(C)n1 (centres undefined)	SW480 rerep 2.1µM
CC(C)(C)NC(=O)CN1CCN(C(=O)CCl)CC1	IL-1B inflam inh -79, ATXN viability inconclusive
COc1cc(-c2noc(-c3ccc(NCc4ccco4)c([N+](=O)[O-])c3)n2)cc(OC)c1OC	none (no result: SW480 rerep, IL-1B inflam inh, MCF10A rerep)
Cc1nn(C)c(C)c1S(=O)(=O)N(CC(=O)NCCc1ccc(Cl)cc1)c1ccc(C(C)C)cc1	none (no result: SW480 rerep, IL-1B inflam inh, ATXN viability, MCF10A rerep, ATXN2 expr inh)
CCOc1ccc(NC(=O)CN(C)S(=O)(=O)c2ccc3[nH]c4c(c3c2)CCCC4)cc1	ATXN viability inconclusive, ATXN2 expr inh inconclusive (no result: SW480 rerep, IL-1B inflam inh, MCF10A rerep)
Cc1ccc(Cl)cc1N1CCN(C(=O)CSc2nnc3n2C(C)(C)Cc2ccccc2-3)CC1	IL-1B inflam inh inconclusive, ATXN viability inconclusive, MCF10A rerep 13µM, ATXN2 expr inh inconclusive
COC(=O)C1=C(C)N(CC2CC2)C(=NCc2cccc(C(F)(F)F)c2)N[C@H]1c1ccccc1	IL-1B inflam inh -57.6, ATXN viability inconclusive, MCF10A rerep inconclusive, ATXN2 expr inh inconclusive
CCOc1ccc(CCN2C(=O)C(=O)N([C@@H](Cc3ccccc3)CN3CCC[C@H]3CN3C(=O)C(=O)NC[C@@H]3Cc3ccccc3)C[C@@H]2Cc2ccc(O)cc2)cc1	IL-1B inflam inh -64 (no result: SW480 rerep, MCF10A rerep)
O=C(Nc1ccccc1)C1=C[C@@H](C2CCCCC2)C[C@@H](OCc2ccc(CO)cc2)O1	SW480 rerep inconclusive, MCF10A rerep 16µM
